Article PMC7862700, “An all-to-all approach to the identification of sequence-specific readers for epigenetic DNA modifications on cytosine”

What was measured:
Assay in all cases: DAPPL (digital affinity profiling via proximity ligation, sequencing); 10 mM Tris-HCl pH 7.5, 50 mM NaCl, 1 mM DTT, 4% glycerol, room temperature, 30 min; GST-TFs on glutathione beads, 16-mer random dsDNA library, 0.1% formaldehyde crosslink after washing; high values mean tight binding
Details in all cases: protein: recombinant; tags: N-terminal GST; dsDNA, one strand shown
FEV = target: T1, FEV (Homo sapiens, UniProt Q99581 1-238)
T1 sequence: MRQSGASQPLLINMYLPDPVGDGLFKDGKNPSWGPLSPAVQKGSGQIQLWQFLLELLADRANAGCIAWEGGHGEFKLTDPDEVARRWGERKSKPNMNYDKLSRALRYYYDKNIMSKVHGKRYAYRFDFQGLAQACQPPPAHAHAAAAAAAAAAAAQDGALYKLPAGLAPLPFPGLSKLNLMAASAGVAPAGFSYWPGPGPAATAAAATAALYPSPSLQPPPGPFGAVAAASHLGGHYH
Outline: (§1)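 GST fusions of human transcription factors were expressed in yeast and captured with glutathione beads. Once given DNA barcodes and pooled alongside a tag-only sample, they were incubated for 30 min at room temperature with 200 nmole of a random double-stranded 16-mer DNA library in Tris/NaCl/DTT/glycerol buffer, then washed, crosslinked (0.1% formaldehyde), proximity-ligated, PCR-amplified and sequenced on an Illumina NextSeq500. The binding signal of each hexamer is its read frequency for a factor divided by its frequency for the tag-only sample.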

ETV5 = ETV5 (Homo sapiens, UniProt P41161 1-510)
Outline: as §1

SPIC = target: T2, SPIC (Homo sapiens, UniProt Q8N5J4 1-248)
T2 sequence: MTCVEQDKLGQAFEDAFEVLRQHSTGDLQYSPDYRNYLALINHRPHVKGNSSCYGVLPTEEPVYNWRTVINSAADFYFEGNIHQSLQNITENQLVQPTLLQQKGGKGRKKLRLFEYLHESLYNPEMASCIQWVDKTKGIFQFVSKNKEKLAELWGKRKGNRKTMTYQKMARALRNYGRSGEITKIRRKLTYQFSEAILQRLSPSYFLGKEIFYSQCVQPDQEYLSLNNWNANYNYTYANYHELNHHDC
Outline: as §1

ELF4 = ELF4 (Homo sapiens, UniProt Q99607 1-663)
Outline: as §1

ELK4 = target: T3, ELK4 (Homo sapiens, UniProt P28324-2 1-405)
T3 sequence: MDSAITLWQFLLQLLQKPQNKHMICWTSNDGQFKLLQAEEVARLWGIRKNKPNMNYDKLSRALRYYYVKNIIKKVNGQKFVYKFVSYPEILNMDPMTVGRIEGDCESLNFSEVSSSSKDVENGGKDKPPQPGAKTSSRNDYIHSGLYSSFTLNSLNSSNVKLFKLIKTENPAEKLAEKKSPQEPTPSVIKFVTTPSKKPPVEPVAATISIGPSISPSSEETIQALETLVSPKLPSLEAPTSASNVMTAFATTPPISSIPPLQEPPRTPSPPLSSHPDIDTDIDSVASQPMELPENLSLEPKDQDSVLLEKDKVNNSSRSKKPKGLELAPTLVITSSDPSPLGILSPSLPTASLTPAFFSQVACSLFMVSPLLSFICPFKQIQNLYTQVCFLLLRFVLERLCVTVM
Outline: as §1

ETV2 = target: T4, ETV2 (Homo sapiens, UniProt O00321 1-342)
T4 sequence: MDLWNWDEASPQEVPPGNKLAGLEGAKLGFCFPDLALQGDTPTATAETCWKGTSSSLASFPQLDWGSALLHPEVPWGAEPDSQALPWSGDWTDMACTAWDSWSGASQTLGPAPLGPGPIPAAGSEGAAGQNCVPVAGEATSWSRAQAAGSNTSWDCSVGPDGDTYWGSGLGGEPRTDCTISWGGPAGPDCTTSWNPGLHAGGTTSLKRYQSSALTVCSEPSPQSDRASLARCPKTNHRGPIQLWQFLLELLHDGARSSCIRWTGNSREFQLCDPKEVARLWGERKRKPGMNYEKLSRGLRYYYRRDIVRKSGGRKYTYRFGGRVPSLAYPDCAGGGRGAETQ
Outline: as §1

ELF3 = target: T5, ELF3 (Homo sapiens, UniProt P78545 1-371)
T5 sequence: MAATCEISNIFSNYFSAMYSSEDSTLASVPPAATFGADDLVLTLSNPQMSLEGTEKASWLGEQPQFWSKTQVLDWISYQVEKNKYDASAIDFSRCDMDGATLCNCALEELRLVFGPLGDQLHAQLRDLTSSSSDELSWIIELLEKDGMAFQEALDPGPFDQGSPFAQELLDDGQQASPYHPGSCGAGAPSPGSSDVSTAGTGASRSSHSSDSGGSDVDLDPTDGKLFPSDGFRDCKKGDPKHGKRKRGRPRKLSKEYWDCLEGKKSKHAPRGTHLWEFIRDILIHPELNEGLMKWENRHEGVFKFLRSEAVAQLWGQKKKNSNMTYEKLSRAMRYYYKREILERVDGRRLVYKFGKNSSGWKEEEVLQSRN
Outline: as §1

ETV1 = ETV1 (Homo sapiens, UniProt P50549 1-477)
Outline: as §1

ERF = target: T6, ERF (Homo sapiens, UniProt P50548 1-548)
T6 sequence: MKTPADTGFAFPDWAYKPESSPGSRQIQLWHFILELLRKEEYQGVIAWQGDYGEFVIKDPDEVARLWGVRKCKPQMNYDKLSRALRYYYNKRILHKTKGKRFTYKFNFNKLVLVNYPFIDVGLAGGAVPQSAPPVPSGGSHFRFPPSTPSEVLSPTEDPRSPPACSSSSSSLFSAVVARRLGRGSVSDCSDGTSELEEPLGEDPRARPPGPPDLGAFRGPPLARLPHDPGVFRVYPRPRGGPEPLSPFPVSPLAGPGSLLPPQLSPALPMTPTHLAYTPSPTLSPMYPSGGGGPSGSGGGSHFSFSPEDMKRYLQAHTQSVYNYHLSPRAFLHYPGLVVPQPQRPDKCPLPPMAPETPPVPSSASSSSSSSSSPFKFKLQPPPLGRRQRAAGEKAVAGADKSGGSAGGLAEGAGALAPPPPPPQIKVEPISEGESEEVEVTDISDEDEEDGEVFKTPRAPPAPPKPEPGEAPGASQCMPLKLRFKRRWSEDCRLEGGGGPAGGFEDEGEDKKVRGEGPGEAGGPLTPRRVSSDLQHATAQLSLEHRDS
Outline: as §1

ETV3L = target: T7, ETV3L (Homo sapiens, UniProt Q6ZN32 1-361)
T7 sequence: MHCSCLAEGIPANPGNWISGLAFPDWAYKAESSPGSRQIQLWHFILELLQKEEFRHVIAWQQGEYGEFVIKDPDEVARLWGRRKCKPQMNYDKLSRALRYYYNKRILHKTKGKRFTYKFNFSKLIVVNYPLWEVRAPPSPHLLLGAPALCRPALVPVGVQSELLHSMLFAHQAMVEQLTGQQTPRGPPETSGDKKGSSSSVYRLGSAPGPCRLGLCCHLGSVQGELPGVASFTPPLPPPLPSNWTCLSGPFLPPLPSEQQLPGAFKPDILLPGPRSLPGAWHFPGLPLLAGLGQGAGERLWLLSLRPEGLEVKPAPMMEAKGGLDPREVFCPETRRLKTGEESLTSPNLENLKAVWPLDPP
Outline: as §1

ETS2 = target: T8, ETS2 (Homo sapiens, UniProt P15036 1-469)
T8 sequence: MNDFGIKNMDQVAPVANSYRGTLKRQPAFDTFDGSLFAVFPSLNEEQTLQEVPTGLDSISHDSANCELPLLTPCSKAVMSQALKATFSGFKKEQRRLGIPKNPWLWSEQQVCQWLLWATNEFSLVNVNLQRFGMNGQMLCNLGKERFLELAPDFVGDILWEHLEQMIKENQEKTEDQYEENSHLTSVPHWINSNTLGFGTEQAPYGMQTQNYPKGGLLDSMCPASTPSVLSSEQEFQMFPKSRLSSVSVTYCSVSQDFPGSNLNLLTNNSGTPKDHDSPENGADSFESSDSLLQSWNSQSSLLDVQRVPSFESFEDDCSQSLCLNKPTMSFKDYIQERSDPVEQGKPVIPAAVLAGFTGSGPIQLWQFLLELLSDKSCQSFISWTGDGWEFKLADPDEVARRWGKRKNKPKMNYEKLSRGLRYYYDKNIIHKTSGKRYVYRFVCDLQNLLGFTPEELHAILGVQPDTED
Outline: as §1

SPDEF = target: T9, SPDEF (Homo sapiens, UniProt O95238 1-335)
T9 sequence: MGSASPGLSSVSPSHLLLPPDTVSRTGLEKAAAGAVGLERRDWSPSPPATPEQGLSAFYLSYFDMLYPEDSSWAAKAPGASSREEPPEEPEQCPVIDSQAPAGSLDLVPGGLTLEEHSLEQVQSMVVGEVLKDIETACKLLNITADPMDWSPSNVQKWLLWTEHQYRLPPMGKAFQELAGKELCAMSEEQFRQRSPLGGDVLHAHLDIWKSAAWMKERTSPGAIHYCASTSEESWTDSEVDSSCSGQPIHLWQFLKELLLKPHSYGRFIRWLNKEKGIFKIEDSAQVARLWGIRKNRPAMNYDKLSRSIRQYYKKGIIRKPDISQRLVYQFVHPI
Outline: as §1

ETV7 = target: T10, ETV7 (Homo sapiens, UniProt Q9Y603 1-341)
T10 sequence: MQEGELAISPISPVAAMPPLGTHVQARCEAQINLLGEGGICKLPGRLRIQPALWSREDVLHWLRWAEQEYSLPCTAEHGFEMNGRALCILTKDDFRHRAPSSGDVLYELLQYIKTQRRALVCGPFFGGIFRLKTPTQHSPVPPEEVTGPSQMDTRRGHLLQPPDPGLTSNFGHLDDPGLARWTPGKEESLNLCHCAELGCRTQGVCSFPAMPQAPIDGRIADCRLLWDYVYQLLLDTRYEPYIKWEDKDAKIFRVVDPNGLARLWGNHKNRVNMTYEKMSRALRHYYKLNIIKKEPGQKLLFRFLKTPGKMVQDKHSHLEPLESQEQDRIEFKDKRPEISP
Outline: as §1

ELF5 = target: T11, ELF5 (Homo sapiens, UniProt Q9UKW6-2 1-255)
T11 sequence: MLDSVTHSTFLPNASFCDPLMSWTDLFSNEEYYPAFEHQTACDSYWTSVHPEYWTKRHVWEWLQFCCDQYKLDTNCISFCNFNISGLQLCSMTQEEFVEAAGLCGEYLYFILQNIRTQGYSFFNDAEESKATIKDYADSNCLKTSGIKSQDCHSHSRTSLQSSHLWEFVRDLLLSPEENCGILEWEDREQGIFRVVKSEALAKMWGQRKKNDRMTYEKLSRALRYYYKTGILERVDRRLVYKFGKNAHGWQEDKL
Outline: as §1

ETV3 = target: T12, ETV3 (Homo sapiens, UniProt P41162-2 1-143)
T12 sequence: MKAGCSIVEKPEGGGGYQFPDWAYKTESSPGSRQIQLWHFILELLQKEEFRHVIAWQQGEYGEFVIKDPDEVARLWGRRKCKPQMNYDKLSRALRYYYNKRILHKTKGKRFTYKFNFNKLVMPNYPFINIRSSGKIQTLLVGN
Outline: as §1

ETV6 = ETV6 (Homo sapiens, UniProt P41212 1-452)
Outline: as §1

Chain of ETV1 (P50549 whole entry): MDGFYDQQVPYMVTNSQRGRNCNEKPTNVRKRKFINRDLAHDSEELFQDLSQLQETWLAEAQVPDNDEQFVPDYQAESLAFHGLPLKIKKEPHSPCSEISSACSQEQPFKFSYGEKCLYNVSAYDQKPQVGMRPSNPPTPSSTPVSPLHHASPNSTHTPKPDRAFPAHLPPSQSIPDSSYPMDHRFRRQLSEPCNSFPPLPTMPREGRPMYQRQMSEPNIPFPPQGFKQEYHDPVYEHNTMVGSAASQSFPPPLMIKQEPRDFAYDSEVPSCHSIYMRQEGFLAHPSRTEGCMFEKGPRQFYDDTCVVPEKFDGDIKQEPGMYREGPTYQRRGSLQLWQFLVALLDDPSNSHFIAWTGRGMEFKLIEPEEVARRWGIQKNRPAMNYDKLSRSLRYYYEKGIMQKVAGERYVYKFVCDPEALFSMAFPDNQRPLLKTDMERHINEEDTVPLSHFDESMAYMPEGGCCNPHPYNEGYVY
Chain of ELF4 (Q99607 whole entry): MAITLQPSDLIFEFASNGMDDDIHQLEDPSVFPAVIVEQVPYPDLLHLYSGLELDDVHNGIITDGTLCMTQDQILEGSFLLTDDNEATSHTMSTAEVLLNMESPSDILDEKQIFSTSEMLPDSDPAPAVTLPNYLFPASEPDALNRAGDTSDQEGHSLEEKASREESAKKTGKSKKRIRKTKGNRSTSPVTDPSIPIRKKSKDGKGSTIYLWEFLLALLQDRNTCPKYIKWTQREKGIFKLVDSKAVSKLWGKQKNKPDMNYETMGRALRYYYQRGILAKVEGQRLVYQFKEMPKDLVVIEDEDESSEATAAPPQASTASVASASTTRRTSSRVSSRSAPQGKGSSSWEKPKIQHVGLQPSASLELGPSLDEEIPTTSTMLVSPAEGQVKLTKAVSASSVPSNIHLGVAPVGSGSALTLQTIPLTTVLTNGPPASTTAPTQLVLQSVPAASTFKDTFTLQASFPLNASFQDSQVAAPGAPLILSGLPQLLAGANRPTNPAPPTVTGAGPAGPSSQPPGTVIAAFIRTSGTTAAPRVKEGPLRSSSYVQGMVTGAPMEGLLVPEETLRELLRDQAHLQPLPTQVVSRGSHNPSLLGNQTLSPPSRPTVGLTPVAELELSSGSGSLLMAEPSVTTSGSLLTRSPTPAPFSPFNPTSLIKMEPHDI
Chain of ETV5 (P41161 whole entry): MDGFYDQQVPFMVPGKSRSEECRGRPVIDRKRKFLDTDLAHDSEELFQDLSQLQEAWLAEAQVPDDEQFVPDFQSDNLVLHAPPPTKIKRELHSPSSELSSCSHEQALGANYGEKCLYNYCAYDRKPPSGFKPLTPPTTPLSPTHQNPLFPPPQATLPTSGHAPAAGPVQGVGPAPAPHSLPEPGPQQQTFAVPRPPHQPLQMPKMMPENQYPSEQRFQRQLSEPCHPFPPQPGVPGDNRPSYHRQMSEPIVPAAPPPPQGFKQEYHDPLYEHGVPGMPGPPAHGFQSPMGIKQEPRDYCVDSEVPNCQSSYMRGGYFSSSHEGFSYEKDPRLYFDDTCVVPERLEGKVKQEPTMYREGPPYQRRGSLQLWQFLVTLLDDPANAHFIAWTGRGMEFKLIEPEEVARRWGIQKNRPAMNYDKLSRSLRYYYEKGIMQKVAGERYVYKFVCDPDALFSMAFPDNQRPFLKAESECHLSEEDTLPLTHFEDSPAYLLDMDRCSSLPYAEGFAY
Chain of ETV6 (P41212 whole entry): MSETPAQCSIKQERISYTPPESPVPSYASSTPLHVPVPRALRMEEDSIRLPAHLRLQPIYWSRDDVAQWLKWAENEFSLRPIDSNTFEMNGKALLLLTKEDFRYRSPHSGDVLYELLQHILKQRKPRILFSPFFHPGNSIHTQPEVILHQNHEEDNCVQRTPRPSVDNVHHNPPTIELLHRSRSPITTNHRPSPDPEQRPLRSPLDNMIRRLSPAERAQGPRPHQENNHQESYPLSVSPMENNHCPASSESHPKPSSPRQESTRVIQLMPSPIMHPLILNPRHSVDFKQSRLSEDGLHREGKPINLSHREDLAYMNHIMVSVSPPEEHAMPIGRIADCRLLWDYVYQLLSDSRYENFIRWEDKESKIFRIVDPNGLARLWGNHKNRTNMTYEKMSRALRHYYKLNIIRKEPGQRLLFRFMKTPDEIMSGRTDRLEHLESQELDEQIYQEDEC

Sequence	binding signal (FEV)	binding signal (ETV5)	binding signal (SPIC)	binding signal (ELF4)	binding signal (ELK4)	binding signal (ETV2)	binding signal (ELF3)	binding signal (ETV1)	binding signal (ERF)	binding signal (ETV3L)	binding signal (ETS2)	binding signal (SPDEF)	binding signal (ETV7)	binding signal (ELF5)	binding signal (ETV3)	binding signal (ETV6)
GGATGC	1.29 fold enrichment (6-mer frequency, TF over GST control)	1.27 fold enrichment (6-mer frequency, TF over GST control)	1.2 fold enrichment (6-mer frequency, TF over GST control)	1.09 fold enrichment (6-mer frequency, TF over GST control)	1.13 fold enrichment (6-mer frequency, TF over GST control)	1.06 fold enrichment (6-mer frequency, TF over GST control)	1.13 fold enrichment (6-mer frequency, TF over GST control)	1.2 fold enrichment (6-mer frequency, TF over GST control)	1.13 fold enrichment (6-mer frequency, TF over GST control)	1.19 fold enrichment (6-mer frequency, TF over GST control)	1.2 fold enrichment (6-mer frequency, TF over GST control)	1.91 fold enrichment (6-mer frequency, TF over GST control)	1.22 fold enrichment (6-mer frequency, TF over GST control)	1.25 fold enrichment (6-mer frequency, TF over GST control)	1.3 fold enrichment (6-mer frequency, TF over GST control)	1.15 fold enrichment (6-mer frequency, TF over GST control)
CTCACC	1.2 fold enrichment (6-mer frequency, TF over GST control)	1.16 fold enrichment (6-mer frequency, TF over GST control)	1.25 fold enrichment (6-mer frequency, TF over GST control)	1.28 fold enrichment (6-mer frequency, TF over GST control)	1.2 fold enrichment (6-mer frequency, TF over GST control)	1.17 fold enrichment (6-mer frequency, TF over GST control)	1.33 fold enrichment (6-mer frequency, TF over GST control)	1.25 fold enrichment (6-mer frequency, TF over GST control)	1.33 fold enrichment (6-mer frequency, TF over GST control)	1.16 fold enrichment (6-mer frequency, TF over GST control)	1.11 fold enrichment (6-mer frequency, TF over GST control)	1.12 fold enrichment (6-mer frequency, TF over GST control)	1.06 fold enrichment (6-mer frequency, TF over GST control)	1.15 fold enrichment (6-mer frequency, TF over GST control)	1.14 fold enrichment (6-mer frequency, TF over GST control)	1.08 fold enrichment (6-mer frequency, TF over GST control)
